In PubChem BioAssay (NCI) one finds growth inhibition data, which are given here for ten compounds.

About 79,000 compounds went through this panel and 15% of them were active in at least one assay; those are over-represented in the sample as a whole. A number with no mark means an inactive call. The source made the active and inactive calls. Rule as the data show it: active = growth inhibition above about 70%; inactive = the rest.

Assay [1] in a line: NCI Yeast Anticancer Drug Screen. Data for the rad50 strain (AID 155).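 Also: 0% = growth of vehicle-only cultures of the same strain.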 The following applies: S. cerevisiae rad50 strain growth inhibition, stronger effect = higher value. In short, it runs like this: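 Inhibition values express reduced yeast growth in compound-treated cultures relative to vehicle-treated controls.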
Assay [2] in a line: NCI Yeast Anticancer Drug Screen. Data for the mec2-1 strain (AID 157). The following applies: S. cerevisiae mec2-1 strain, stronger effect = higher value. The procedure, abridged: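 Yeast mec2-1 mutant treated with compound. Readout: growth inhibition vs vehicle controls.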
Assay [3] is described as follows: NCI Yeast Anticancer Drug Screen. Data for the sgs1 mgt1 strain (AID 161).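 Also: 0% = growth of cultures given vehicle only.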 The following applies: S. cerevisiae sgs1 mgt1 strain, stronger effect = higher value. The procedure, abridged:
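Genetically altered yeast, compound exposure, growth inhibition relative to vehicle.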

Assay [4] can be described thus: NCI Yeast Anticancer Drug Screen. Data for the cln2 rad14 strain (AID 165).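 Also: 0% = growth equal to vehicle treated cultures.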 The following applies: S. cerevisiae cln2 rad14 strain, stronger effect = higher value. In short, it runs like this: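 cln2 rad14 yeast strain; compound exposure; growth inhibition read vs vehicle controls.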
Assay [5] can be described thus: NCI Yeast Anticancer Drug Screen. Data for the bub3 strain (AID 167). The following applies: S. cerevisiae bub3 mutant strain, stronger effect = higher value. The procedure, abridged: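 Steps: expose the mutant yeast strain to compound; grow alongside vehicle-treated cultures; measure growth; express inhibition against the vehicle cultures.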
Assay [6] can be described thus: NCI Yeast Anticancer Drug Screen. Data for the mlh1 rad18 strain (AID 175). The following applies: S. cerevisiae mlh1 rad18 strain growth inhibition, stronger effect = higher value. The procedure, abridged:
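Yeast w/ defined DNA-repair lesions; compound exposure; growth vs vehicle controls → % inhibition.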

The mark [7] stands for this setting: at 5.0 µM (retest, dose inferred, filed as 0.5).
Where [8] appears, read: at 50.0 µM (retest, dose inferred, filed as 5.0).

For the compound `CN(C)CC(C)(C)C(/C=C/c1ccccc1)=N\Nc1ccccc1`, the growth inhibition in assay [1] (setting [7]) was 3%; in assay [1] (setting [8]), 61%; in assay [1] (at 50.0 µM), 98.1% (active); in assay [2] (setting [7]) it was 0%; in assay [2] (setting [8]) it was 68%; in assay [2] (at 50.0 µM), 90.2% (active). Besides, the growth inhibition in assay [3] (setting [7]) is 12%; in assay [3] (setting [8]), 72% (active); in assay [3] (at 50.0 µM), 97.8% (active); in assay [4] (setting [7]), 6%; in assay [4] (setting [8]), 47%; in assay [4] (at 50.0 µM), 97.3% (active). The growth inhibition in assay [5] (setting [7]) is 1%; in assay [5] (setting [8]), 91% (active); in assay [5] (at 50.0 µM), 98.6% (active); in assay [6] (setting [7]), 2%; in assay [6] (setting [8]), 76% (active); in assay [6] (at 50.0 µM), 98.3% (active).
Take `C#CC(CC)(CC)NC(=O)NC(C)(C)C`: the growth inhibition in assay [1] (setting [7]) was 0%; in assay [1] (setting [8]), -18%; in assay [1] (at 50.0 µM), 2.1%; in assay [2] (setting [7]), -26%; in assay [2] (setting [8]), -25%; in assay [2] (at 50.0 µM), 0.85%. Also, the growth inhibition is -11% in assay [3] (setting [7]); -1% in assay [3] (setting [8]); 35.5% in assay [3] (at 50.0 µM); 2% in assay [4] (setting [7]); 23% in assay [4] (setting [8]); -1.85% in assay [4] (at 50.0 µM). The growth inhibition in assay [5] (setting [7]) was -19%; in assay [5] (setting [8]), -17%; in assay [5] (at 50.0 µM), 28.4%; in assay [6] (setting [7]) it was -21%; in assay [6] (setting [8]) it was -59%; in assay [6] (at 50.0 µM), 2.3%.
Regarding `N=C(N)c1ccc(/C=C/c2ccc(C(=N)N)cc2)cc1`, the growth inhibition in assay [1] (setting [7]) is 69%; in assay [1] (setting [8]), 80% (active); in assay [1] (at 50.0 µM) it was 85.8% (active); in assay [2] (setting [7]), 59%; in assay [2] (setting [8]), 91% (active); in assay [2] (at 50.0 µM) it was 81% (active). Further, the growth inhibition is 57% in assay [3] (setting [7]); 87% (active) in assay [3] (setting [8]); 74% (active) in assay [3] (at 50.0 µM); 75% (active) in assay [4] (setting [7]); 84% (active) in assay [4] (setting [8]); 67.6% in assay [4] (at 50.0 µM). Also, the growth inhibition in assay [5] (setting [7]) was 82% (active); in assay [5] (setting [8]), 94% (active); in assay [5] (at 50.0 µM), 87.5% (active); in assay [6] (setting [7]) it was 90% (active); in assay [6] (setting [8]) it was 95% (active); in assay [6] (at 50.0 µM), 90.2% (active).
`COCCNC(=O)C1C(=O)N(CCOC)C(=O)/C1=N/N` (stereo not given): the growth inhibition in assay [1] (setting [7]) was 1%; in assay [1] (setting [8]) it was -1%; in assay [1] (at 50.0 µM), -33.3%; in assay [2] (setting [7]) it was 1%; in assay [2] (setting [8]) it was 5%; in assay [2] (at 50.0 µM), 0.6%. In addition, the growth inhibition in assay [3] (setting [7]) was 8%; in assay [3] (setting [8]), -1%; in assay [3] (at 50.0 µM), 13.6%; in assay [4] (setting [7]) it was -2%; in assay [4] (setting [8]) it was 6%; in assay [4] (at 50.0 µM) it was 35%. For the same compound, the growth inhibition in assay [5] (setting [7]) is 0%; in assay [5] (setting [8]), 20%; in assay [5] (at 50.0 µM) it was -0.25%; in assay [6] (setting [7]), -3%; in assay [6] (setting [8]), -2%; in assay [6] (at 50.0 µM) it was 5.5%.
With `Clc1ccc(-c2csc(NCC3CCCO3)n2)cc1` (stereo not given), the growth inhibition in assay [1] (setting [7]) is 46%; in assay [1] (setting [8]) it was 60%; in assay [1] (at 50.0 µM), 66.4%; in assay [2] (setting [7]), 27%; in assay [2] (setting [8]), 57%; in assay [2] (at 50.0 µM) it was 39%. Also, the growth inhibition is 34% in assay [3] (setting [7]); 83% (active) in assay [3] (setting [8]); 77.2% (active) in assay [3] (at 50.0 µM); 27% in assay [4] (setting [7]); 53% in assay [4] (setting [8]); 63.2% in assay [4] (at 50.0 µM). The growth inhibition in assay [5] (setting [7]) is 39%; in assay [5] (setting [8]), 82% (active); in assay [5] (at 50.0 µM), 73.9% (active); in assay [6] (setting [7]), 44%; in assay [6] (setting [8]), 70% (active); in assay [6] (at 50.0 µM) it was 62.4%.
`Cc1ccc(S(=O)(=O)NCCSCCSCCNS(=O)(=O)c2ccc(C)cc2)cc1`: the growth inhibition was -1% in assay [1] (setting [7]); -7% in assay [1] (setting [8]); 55.4% in assay [1] (at 50.0 µM); -2% in assay [2] (setting [7]); -8% in assay [2] (setting [8]); 92.2% (active) in assay [2] (at 50.0 µM). Moreover, the growth inhibition in assay [3] (setting [7]) was -2%; in assay [3] (setting [8]), 1%; in assay [3] (at 50.0 µM) it was 50.5%; in assay [4] (setting [7]), -3%; in assay [4] (setting [8]), -5%; in assay [4] (at 50.0 µM), 86.9% (active). Further, the growth inhibition was 0% in assay [5] (setting [7]); -1% in assay [5] (setting [8]); 94.6% (active) in assay [5] (at 50.0 µM); -2% in assay [6] (setting [7]); -2% in assay [6] (setting [8]); 55.2% in assay [6] (at 50.0 µM).
On to `Cc1c(NC(=O)CCl)c(=O)oc2c(C)c3occc(=O)c3cc12`, for which the growth inhibition was 59% in assay [1] (setting [7]); 97% (active) in assay [1] (setting [8]); 96.8% (active) in assay [1] (at 50.0 µM); 16% in assay [2] (setting [7]); 93% (active) in assay [2] (setting [8]); 83.8% (active) in assay [2] (at 50.0 µM). Moreover, the growth inhibition in assay [3] (setting [7]) is 7%; in assay [3] (setting [8]), 89% (active); in assay [3] (at 50.0 µM), 90.8% (active); in assay [4] (setting [7]), 10%; in assay [4] (setting [8]), 85% (active); in assay [4] (at 50.0 µM), 29.3%. For the same compound, the growth inhibition in assay [5] (setting [7]) is 10%; in assay [5] (setting [8]), 91% (active); in assay [5] (at 50.0 µM), 79.2% (active); in assay [6] (setting [7]), 13%; in assay [6] (setting [8]), 94% (active); in assay [6] (at 50.0 µM), 92% (active).
For the compound `Cc1ccc(C(=O)OCC(C)C)cc1N=NN(C)C`, the growth inhibition was 4% in assay [1] (setting [7]); 21% in assay [1] (setting [8]); 68.8% in assay [1] (at 50.0 µM); -3% in assay [2] (setting [7]); -6% in assay [2] (setting [8]); 19.9% in assay [2] (at 50.0 µM). In addition, the growth inhibition in assay [3] (setting [7]) was -5%; in assay [3] (setting [8]), 14%; in assay [3] (at 50.0 µM), 29.4%; in assay [4] (setting [7]), 7%; in assay [4] (setting [8]), 31%; in assay [4] (at 50.0 µM), 38.8%. For the same compound, the growth inhibition is -1% in assay [5] (setting [7]); 48% in assay [5] (setting [8]); 31.1% in assay [5] (at 50.0 µM); -24% in assay [6] (setting [7]); 38% in assay [6] (setting [8]); 8.3% in assay [6] (at 50.0 µM).
For `O=CC(O)C(O)C(O)C(O)C(=O)NCCCCCCCCCCCCNC(=O)C(O)C(O)C(O)C(O)C=O` (stereo not given), the growth inhibition in assay [1] (setting [7]) is 19%; in assay [1] (setting [8]) it was 22%; in assay [1] (at 50.0 µM), 16.4%; in assay [2] (setting [7]) it was 20%; in assay [2] (setting [8]), 27%; in assay [2] (at 50.0 µM) it was 12.2%. For the same compound, the growth inhibition was -20% in assay [3] (setting [7]); -28% in assay [3] (setting [8]); 21.9% in assay [3] (at 50.0 µM); -2% in assay [4] (setting [7]); 18% in assay [4] (setting [8]); 25.2% in assay [4] (at 50.0 µM). For the same compound, the growth inhibition in assay [5] (setting [7]) is -4%; in assay [5] (setting [8]) it was 10%; in assay [5] (at 50.0 µM), -6.7%; in assay [6] (setting [7]) it was 20%; in assay [6] (setting [8]) it was 23%; in assay [6] (at 50.0 µM), -20.6%.
As to `COc1cccc(CCCNC(=O)Cc2ccccc2CO)c1`, the growth inhibition in assay [1] (setting [7]) was 12%; in assay [1] (setting [8]), 14%; in assay [1] (at 50.0 µM) it was 34.2%; in assay [2] (setting [7]), 9%; in assay [2] (setting [8]), 5%; in assay [2] (at 50.0 µM), -55.1%. For the same compound, the growth inhibition in assay [3] (setting [7]) is 9%; in assay [3] (setting [8]), 12%; in assay [3] (at 50.0 µM) it was -13.8%; in assay [4] (setting [7]), 1%; in assay [4] (setting [8]) it was 5%; in assay [4] (at 50.0 µM), 7.7%. Moreover, the growth inhibition is 11% in assay [5] (setting [7]); 14% in assay [5] (setting [8]); -12.2% in assay [5] (at 50.0 µM); 13% in assay [6] (setting [7]); 10% in assay [6] (setting [8]); -46.8% in assay [6] (at 50.0 µM).
